Results taken from the supplement of paper PMC7411054.
Counter-ions that a name gives are not always drawn.

Tests used:
Test in all cases: phenotypically active (imaging signature differs from DMSO and reproducible) at any of 0.3-9 uM (binary (1 = active, 0 = inactive)); higher = active
Conditions in all cases: treatment time: 24 h
[1] = system: A549-ACTB-RAB5A
In short: (§1)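 After 24 h at 0.3, 1, 3 or 9 µM, with four wells per treatment, fifteen gene-edited A549, HepG2 and WPMY1 reporter lines carrying BFP, GFP and RFP/FusionRed were imaged live. Each well's live-cell features were expressed relative to solvent control wells. Deviation required ≥3 of 4 wells past the 95th percentile of control Euclidean distances, and reproducibility a median replicate Pearson correlation over the 95th percentile of non-replicates. Phenotypic activity rested on both.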

[2] = system: A549-CANX-COX4
In short: as §1

[3] = system: A549-GM130-SQSTM1
In short: as §1

[4] = system: A549-TP53BP1-CLTA
In short: as §1

[5] = system: A549-TUBA1B-RELA
In short: as §1

[6] = system: HepG2-ACTB-RAB5A
In short: as §1

[7] = system: HepG2-CANX-COX4
In short: as §1

[8] = system: HepG2-GM130-SQSTM1
In short: as §1

[9] = system: HepG2-TP53BP1-CLTA
In short: as §1

[10] = system: HepG2-TUBA1B-RELA
In short: as §1

[11] = system: WPMY1-ACTB-RAB5A
In short: as §1

[12] = system: WPMY1-CANX-COX4
In short: as §1

[13] = system: WPMY1-GM130-SQSTM1
In short: as §1

[14] = system: WPMY1-TP53BP1-CLTA
In short: as §1

[15] = system: WPMY1-TUBA1B-RELA
In short: as §1

Measured: phenotypically active

CC[N+](C)(CC)CCOC(=O)C1c2ccccc2Oc2ccccc21 [methantheline]
inactive: [1] 0 | [2] 0 | [3] 0 | [4] 0 | [5] 0 | [6] 0 | [7] 0 | [8] 0 | [9] 0 | [10] 0 | [11] 0 | [12] 0 | [13] 0 | [14] 0 | [15] 0

CN(C)CCOC(=O)C(c1ccccc1)C1(O)CCCC1 (stereo not given) [cyclopentolate]
inactive: [1] 0 | [2] 0 | [3] 0 | [4] 0 | [5] 0 | [6] 0 | [7] 0 | [8] 0 | [9] 0 | [10] 0 | [11] 0 | [12] 0 | [13] 0 | [14] 0 | [15] 0

NC(=O)c1cn(Cc2c(F)cccc2F)nn1 [rufinamide]
inactive: [1] 0 | [2] 0 | [3] 0 | [4] 0 | [5] 0 | [6] 0 | [7] 0 | [8] 0 | [9] 0 | [10] 0 | [11] 0 | [12] 0 | [13] 0 | [14] 0 | [15] 0

Cc1cc2cc(NS(=O)(=O)c3ccc(C#N)cc3)ccc2n(C)c1=O
inactive: [1] 0 | [2] 0 | [3] 0 | [4] 0 | [5] 0 | [6] 0 | [7] 0 | [8] 0 | [9] 0 | [10] 0 | [11] 0 | [12] 0 | [13] 0 | [14] 0 | [15] 0

CCc1cc2c(=O)c(-c3nc4ccccc4s3)coc2c(CN2CCCCC2)c1O
inactive: [1] 0 | [2] 0 | [3] 0 | [4] 0 | [5] 0 | [6] 0 | [7] 0 | [8] 0 | [9] 0 | [10] 0 | [11] 0 | [12] 0 | [13] 0 | [14] 0 | [15] 0

NS(=O)(=O)c1cc(Cl)c(Cl)c(S(N)(=O)=O)c1 [diclofenamide]
inactive: [1] 0 | [2] 0 | [3] 0 | [4] 0 | [5] 0 | [6] 0 | [7] 0 | [8] 0 | [9] 0 | [10] 0 | [11] 0 | [12] 0 | [13] 0 | [14] 0 | [15] 0

CN(N=O)C(=O)N[C@@H](C=O)[C@@H](O)[C@H](O)[C@H](O)CO.CN(N=O)C(=O)N[C@H]1C(O)O[C@H](CO)[C@@H](O)[C@@H]1O [streptozotocin]
inactive: [1] 0 | [2] 0 | [3] 0 | [4] 0 | [5] 0 | [6] 0 | [7] 0 | [8] 0 | [9] 0 | [10] 0 | [11] 0 | [12] 0 | [13] 0 | [14] 0 | [15] 0

CC(=O)O[C@H]1C[C@@H]2CC[C@@H]3[C@H](CC[C@@]4(C)[C@H]3C[C@H]([N+]3(C)CCCCC3)[C@@H]4OC(C)=O)[C@@]2(C)C[C@@H]1N1CCCCC1 [vecuronium]
inactive: [1] 0 | [2] 0 | [3] 0 | [4] 0 | [5] 0 | [6] 0 | [7] 0 | [8] 0 | [9] 0 | [10] 0 | [11] 0 | [12] 0 | [13] 0 | [14] 0 | [15] 0

CCCN(CCC)CCc1cccc2c1CC(=O)N2 [ropinirole]
inactive: [1] 0 | [2] 0 | [3] 0 | [4] 0 | [5] 0 | [6] 0 | [7] 0 | [8] 0 | [9] 0 | [10] 0 | [11] 0 | [12] 0 | [13] 0 | [14] 0 | [15] 0

CN1CCN2c3ncccc3Cc3ccccc3C2C1 (stereo not given) [Mirtazapine]
inactive: [1] 0 | [2] 0 | [3] 0 | [4] 0 | [5] 0 | [6] 0 | [7] 0 | [8] 0 | [9] 0 | [10] 0 | [11] 0 | [12] 0 | [13] 0 | [14] 0 | [15] 0

CN(C)C(=N)NC(=N)N [Metformin hydrochloride]
inactive: [1] 0 | [2] 0 | [3] 0 | [4] 0 | [5] 0 | [6] 0 | [7] 0 | [8] 0 | [9] 0 | [10] 0 | [11] 0 | [12] 0 | [13] 0 | [14] 0 | [15] 0
